Experimental data: paper PMC7862700, “An all-to-all approach to the identification of sequence-specific readers for epigenetic DNA modifications on cytosine”

Columns and labels:
Assay in all cases: DAPPL (digital affinity profiling via proximity ligation, sequencing); 10 mM Tris-HCl pH 7.5, 50 mM NaCl, 1 mM DTT, 4% glycerol, room temperature, 30 min; GST-TFs on glutathione beads, 16-mer random dsDNA library, 0.1% formaldehyde crosslink after washing; high values mean tight binding
Settings in all cases: protein: recombinant; tags: N-terminal GST; dsDNA, one strand shown
ERG = molecular target: T1, ERG (Homo sapiens, UniProt P11308 1-479)
T1 sequence: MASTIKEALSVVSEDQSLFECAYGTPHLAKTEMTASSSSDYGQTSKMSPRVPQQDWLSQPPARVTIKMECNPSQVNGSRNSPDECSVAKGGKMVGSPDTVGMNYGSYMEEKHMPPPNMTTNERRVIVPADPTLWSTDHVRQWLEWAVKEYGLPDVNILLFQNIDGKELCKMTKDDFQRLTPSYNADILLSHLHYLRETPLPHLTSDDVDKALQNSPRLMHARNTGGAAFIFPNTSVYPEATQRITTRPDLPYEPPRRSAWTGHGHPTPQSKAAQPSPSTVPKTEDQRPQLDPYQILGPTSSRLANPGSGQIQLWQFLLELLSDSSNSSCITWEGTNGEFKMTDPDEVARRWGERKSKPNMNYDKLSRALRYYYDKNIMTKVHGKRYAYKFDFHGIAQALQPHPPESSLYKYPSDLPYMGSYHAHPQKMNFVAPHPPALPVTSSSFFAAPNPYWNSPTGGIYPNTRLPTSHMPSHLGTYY
How it was run: (§1)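 Human transcription factors fused to GST were expressed in yeast, captured on glutathione beads, given DNA barcodes and pooled with a GST-only negative control. Pools were incubated with 200 nmole of a 16-mer random double-stranded DNA library in Tris/NaCl/DTT/glycerol buffer at room temperature for 30 min. They were then washed, crosslinked with 0.1% formaldehyde, proximity-ligated (BsaI/T4 ligase, 1 h, 37 °C), PCR-amplified and sequenced on an Illumina NextSeq500. Binding signal is each 6-mer's read frequency for a factor divided by its frequency for the GST control.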

SPIB = SPIB (Homo sapiens, UniProt Q01892 1-262)
SPIB, sequence (Q01892 whole entry): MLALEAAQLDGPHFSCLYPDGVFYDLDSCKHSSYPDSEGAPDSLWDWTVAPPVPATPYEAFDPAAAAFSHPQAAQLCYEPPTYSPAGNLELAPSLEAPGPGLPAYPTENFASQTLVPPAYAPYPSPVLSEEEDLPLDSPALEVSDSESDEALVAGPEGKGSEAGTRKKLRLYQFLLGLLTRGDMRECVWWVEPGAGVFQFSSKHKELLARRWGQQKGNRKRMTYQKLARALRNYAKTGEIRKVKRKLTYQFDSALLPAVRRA
How it was run: as §1

SPIC = molecular target: T2, SPIC (Homo sapiens, UniProt Q8N5J4 1-248)
T2 sequence: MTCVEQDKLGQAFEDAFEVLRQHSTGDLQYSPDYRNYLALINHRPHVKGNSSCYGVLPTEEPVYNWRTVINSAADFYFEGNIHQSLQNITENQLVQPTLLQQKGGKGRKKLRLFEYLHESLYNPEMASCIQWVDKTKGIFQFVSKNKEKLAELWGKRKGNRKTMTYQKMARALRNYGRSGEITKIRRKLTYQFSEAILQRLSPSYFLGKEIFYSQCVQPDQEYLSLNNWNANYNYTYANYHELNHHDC
How it was run: as §1

ETV3 = molecular target: T3, ETV3 (Homo sapiens, UniProt P41162-2 1-143)
T3 sequence: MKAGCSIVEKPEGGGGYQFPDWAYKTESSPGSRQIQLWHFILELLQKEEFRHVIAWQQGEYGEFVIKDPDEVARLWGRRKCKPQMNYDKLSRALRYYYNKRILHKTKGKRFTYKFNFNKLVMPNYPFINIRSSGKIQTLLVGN
How it was run: as §1

ELK1 = molecular target: T4, ELK1 (Homo sapiens, UniProt P19419 1-428)
T4 sequence: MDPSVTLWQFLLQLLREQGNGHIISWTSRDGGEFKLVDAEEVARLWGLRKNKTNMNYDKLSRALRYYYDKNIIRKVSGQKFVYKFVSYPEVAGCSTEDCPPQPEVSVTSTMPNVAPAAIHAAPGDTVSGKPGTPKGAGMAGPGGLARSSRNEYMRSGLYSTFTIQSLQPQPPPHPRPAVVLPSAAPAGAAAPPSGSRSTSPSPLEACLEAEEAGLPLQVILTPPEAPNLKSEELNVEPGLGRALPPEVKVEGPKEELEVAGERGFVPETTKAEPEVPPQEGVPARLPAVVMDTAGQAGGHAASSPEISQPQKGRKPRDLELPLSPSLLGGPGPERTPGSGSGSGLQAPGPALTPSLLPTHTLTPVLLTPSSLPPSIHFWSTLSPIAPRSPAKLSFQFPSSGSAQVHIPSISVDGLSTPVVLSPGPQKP
How it was run: as §1

GABPA = molecular target: T5, GABPA (Homo sapiens, UniProt Q06546 1-454)
T5 sequence: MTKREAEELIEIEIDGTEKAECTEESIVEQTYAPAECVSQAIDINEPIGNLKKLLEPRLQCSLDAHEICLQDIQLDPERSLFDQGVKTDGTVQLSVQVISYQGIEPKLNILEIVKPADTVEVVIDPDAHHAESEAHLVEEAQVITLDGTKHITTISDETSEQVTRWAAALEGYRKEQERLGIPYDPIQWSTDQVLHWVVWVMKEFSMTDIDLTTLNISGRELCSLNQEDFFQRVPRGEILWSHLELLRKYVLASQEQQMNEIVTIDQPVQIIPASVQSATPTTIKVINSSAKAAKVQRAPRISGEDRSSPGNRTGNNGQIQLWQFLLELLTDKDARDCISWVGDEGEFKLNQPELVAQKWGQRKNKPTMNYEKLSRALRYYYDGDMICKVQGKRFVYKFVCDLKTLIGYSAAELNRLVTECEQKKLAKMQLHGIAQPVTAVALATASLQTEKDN
How it was run: as §1

ELF1 = ELF1 (Homo sapiens, UniProt P32519 1-619)
ELF1, sequence (P32519 whole entry): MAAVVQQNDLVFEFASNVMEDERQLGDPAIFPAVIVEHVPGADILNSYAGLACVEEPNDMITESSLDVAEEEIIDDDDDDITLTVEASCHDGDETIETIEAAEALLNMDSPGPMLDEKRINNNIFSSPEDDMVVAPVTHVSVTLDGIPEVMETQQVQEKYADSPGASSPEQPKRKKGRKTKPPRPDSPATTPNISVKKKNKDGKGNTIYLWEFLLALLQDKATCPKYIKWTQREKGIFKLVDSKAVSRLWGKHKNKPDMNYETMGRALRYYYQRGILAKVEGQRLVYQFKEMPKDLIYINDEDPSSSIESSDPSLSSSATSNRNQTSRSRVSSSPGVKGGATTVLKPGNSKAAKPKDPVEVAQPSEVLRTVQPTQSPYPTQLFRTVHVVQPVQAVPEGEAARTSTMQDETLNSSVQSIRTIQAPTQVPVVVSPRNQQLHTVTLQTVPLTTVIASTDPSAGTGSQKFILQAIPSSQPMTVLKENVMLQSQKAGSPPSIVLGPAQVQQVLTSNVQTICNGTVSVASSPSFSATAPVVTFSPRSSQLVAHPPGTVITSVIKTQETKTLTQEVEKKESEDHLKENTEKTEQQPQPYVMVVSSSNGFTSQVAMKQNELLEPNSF
How it was run: as §1

EHF = molecular target: T6, EHF (Homo sapiens, UniProt Q9NZC4 1-300)
T6 sequence: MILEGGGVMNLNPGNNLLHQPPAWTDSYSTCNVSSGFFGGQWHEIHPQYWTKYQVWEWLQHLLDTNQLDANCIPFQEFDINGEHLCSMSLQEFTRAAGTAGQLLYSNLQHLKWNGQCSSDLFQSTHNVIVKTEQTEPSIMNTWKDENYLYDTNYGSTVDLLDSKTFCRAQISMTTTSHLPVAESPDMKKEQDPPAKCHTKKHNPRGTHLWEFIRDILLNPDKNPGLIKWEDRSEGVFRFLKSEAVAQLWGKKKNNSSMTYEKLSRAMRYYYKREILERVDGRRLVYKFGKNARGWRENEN
How it was run: as §1

ELK3 = molecular target: T7, ELK3 (Homo sapiens, UniProt P41970 1-407)
T7 sequence: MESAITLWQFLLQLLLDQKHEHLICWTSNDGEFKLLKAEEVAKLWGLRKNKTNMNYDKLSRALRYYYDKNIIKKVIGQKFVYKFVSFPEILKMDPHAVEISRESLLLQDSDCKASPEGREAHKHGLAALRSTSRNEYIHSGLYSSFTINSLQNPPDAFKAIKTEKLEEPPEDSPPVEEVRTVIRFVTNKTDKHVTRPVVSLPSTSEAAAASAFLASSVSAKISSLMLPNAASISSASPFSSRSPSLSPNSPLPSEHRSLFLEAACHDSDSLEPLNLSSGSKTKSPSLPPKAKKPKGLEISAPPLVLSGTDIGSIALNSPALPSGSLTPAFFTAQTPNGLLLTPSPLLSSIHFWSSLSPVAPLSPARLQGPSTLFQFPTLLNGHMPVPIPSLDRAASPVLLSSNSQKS
How it was run: as §1

ELF4 = ELF4 (Homo sapiens, UniProt Q99607 1-663)
ELF4, sequence (Q99607 whole entry): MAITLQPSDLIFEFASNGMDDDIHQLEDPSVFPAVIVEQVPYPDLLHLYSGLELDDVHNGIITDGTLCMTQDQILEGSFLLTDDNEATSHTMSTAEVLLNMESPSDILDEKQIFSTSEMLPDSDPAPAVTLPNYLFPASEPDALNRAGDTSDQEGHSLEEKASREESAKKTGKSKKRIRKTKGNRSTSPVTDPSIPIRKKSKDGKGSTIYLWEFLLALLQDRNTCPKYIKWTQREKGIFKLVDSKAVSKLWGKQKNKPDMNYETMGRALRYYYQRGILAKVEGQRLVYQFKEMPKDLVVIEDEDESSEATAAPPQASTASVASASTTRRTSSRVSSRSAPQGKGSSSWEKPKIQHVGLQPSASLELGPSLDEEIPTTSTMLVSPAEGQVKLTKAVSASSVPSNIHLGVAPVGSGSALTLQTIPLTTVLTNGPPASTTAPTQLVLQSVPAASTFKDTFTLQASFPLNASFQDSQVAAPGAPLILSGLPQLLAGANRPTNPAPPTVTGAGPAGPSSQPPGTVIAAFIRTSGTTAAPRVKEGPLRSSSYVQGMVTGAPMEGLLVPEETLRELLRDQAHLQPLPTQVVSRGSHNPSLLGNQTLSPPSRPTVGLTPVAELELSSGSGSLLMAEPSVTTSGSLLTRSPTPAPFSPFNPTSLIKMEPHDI
How it was run: as §1

ELF3 = molecular target: T8, ELF3 (Homo sapiens, UniProt P78545 1-371)
T8 sequence: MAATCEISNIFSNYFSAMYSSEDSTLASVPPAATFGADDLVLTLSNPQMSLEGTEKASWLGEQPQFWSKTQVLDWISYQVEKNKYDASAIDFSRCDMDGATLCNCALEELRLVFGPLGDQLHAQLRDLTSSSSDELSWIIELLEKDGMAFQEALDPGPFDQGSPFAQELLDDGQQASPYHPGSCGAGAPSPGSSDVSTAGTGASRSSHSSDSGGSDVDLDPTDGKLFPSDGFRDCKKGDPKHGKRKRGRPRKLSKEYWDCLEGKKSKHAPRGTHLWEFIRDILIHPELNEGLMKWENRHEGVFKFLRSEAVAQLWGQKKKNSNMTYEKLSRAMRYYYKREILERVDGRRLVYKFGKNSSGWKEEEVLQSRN
How it was run: as §1

ETV1 = ETV1 (Homo sapiens, UniProt P50549 1-477)
ETV1, sequence (P50549 whole entry): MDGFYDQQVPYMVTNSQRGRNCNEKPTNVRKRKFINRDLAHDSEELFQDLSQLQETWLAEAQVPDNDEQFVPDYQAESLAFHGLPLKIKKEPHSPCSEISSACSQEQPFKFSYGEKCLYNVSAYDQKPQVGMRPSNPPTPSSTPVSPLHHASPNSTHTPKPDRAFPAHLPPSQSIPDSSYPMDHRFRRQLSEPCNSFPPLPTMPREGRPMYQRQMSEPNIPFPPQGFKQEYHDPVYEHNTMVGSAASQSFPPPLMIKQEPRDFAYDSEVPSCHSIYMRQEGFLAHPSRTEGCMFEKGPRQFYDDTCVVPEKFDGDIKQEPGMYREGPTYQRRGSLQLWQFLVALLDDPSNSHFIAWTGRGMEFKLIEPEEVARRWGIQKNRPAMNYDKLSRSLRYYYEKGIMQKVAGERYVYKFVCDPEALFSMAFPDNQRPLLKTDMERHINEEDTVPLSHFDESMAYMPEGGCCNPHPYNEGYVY
How it was run: as §1

ERF = molecular target: T9, ERF (Homo sapiens, UniProt P50548 1-548)
T9 sequence: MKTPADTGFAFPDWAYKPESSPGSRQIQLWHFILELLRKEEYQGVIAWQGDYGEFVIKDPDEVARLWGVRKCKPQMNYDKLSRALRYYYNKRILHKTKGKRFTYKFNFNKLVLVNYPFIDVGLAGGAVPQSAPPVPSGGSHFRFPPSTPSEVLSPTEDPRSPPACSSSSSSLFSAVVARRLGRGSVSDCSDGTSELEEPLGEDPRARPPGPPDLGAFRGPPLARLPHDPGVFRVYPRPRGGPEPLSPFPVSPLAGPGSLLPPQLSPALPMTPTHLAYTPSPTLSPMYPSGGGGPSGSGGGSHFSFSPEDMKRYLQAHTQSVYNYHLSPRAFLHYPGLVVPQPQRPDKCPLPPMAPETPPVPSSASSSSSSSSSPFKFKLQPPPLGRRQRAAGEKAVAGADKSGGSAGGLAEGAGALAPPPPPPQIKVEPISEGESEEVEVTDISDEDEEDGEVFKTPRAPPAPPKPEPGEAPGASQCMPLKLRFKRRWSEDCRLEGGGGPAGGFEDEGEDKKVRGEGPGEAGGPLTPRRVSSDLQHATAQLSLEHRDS
How it was run: as §1

ETV3L = molecular target: T10, ETV3L (Homo sapiens, UniProt Q6ZN32 1-361)
T10 sequence: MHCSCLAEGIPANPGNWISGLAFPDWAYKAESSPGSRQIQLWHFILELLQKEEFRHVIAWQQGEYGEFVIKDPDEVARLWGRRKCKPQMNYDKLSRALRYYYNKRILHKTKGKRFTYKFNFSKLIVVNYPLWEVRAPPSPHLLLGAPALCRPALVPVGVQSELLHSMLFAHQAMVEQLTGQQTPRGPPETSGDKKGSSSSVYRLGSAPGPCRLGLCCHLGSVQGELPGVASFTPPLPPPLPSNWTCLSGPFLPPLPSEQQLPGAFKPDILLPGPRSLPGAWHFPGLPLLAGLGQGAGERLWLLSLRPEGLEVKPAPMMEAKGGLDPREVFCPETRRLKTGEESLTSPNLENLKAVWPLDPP
How it was run: as §1

ETS2 = molecular target: T11, ETS2 (Homo sapiens, UniProt P15036 1-469)
T11 sequence: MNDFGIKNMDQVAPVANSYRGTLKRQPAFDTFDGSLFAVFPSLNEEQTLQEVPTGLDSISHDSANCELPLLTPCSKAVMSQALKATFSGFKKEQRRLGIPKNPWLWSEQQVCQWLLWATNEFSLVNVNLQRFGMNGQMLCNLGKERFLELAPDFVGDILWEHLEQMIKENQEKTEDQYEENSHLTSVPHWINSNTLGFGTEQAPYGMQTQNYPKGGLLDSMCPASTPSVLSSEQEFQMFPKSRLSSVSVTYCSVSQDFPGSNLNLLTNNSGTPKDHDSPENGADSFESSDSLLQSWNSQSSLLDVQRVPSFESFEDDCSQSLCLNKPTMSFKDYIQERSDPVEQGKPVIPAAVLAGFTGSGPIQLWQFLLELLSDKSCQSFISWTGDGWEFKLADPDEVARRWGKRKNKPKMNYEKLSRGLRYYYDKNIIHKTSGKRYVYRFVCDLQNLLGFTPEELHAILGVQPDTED
How it was run: as §1

ETV7 = molecular target: T12, ETV7 (Homo sapiens, UniProt Q9Y603 1-341)
T12 sequence: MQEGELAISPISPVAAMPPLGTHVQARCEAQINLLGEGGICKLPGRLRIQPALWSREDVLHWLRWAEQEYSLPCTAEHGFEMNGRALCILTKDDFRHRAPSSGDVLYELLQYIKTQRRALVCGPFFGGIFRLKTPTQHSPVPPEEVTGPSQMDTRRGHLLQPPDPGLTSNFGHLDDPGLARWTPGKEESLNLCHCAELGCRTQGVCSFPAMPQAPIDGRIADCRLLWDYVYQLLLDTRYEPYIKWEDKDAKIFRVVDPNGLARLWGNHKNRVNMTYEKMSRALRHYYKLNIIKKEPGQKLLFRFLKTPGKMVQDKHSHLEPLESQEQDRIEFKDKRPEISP
How it was run: as §1

ETV6 = ETV6 (Homo sapiens, UniProt P41212 1-452)
ETV6, sequence (P41212 whole entry): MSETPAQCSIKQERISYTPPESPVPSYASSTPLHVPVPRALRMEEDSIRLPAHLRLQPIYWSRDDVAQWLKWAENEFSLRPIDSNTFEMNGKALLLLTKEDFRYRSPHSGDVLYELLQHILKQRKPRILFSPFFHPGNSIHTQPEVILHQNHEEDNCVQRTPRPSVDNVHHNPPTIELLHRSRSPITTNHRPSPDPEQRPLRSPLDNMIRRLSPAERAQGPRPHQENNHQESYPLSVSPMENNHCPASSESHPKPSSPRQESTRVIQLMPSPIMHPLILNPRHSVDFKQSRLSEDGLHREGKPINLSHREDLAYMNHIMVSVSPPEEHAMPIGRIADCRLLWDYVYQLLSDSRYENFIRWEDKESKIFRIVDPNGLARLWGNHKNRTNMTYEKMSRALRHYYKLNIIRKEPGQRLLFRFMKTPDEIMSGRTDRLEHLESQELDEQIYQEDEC
How it was run: as §1

For ATCCGT, the binding signal (ERG) was 1.04 fold enrichment (6-mer frequency, TF over GST control), the binding signal (SPIB) was 1.1 fold enrichment (6-mer frequency, TF over GST control) and the binding signal (SPIC) was 1 fold enrichment (6-mer frequency, TF over GST control). The binding signal (ETV3) was 1.04 fold enrichment (6-mer frequency, TF over GST control).
In the case of GACCGG, the binding signal (ELK1) was 1.11 fold enrichment (6-mer frequency, TF over GST control), the binding signal (GABPA) was 1.02 fold enrichment (6-mer frequency, TF over GST control) and the binding signal (ERG) was 1.31 fold enrichment (6-mer frequency, TF over GST control). The binding signal (ELF1) was 1 fold enrichment (6-mer frequency, TF over GST control), the binding signal (EHF) was 1.06 fold enrichment (6-mer frequency, TF over GST control) and the binding signal (SPIB) was 1.07 fold enrichment (6-mer frequency, TF over GST control). The binding signal (ELK3) was 1.23 fold enrichment (6-mer frequency, TF over GST control), the binding signal (ELF4) was 1.03 fold enrichment (6-mer frequency, TF over GST control) and the binding signal (ELF3) was 1.14 fold enrichment (6-mer frequency, TF over GST control). The binding signal (ETV1) was 1.21 fold enrichment (6-mer frequency, TF over GST control), the binding signal (ERF) was 1.06 fold enrichment (6-mer frequency, TF over GST control) and the binding signal (ETV3L) was 1.08 fold enrichment (6-mer frequency, TF over GST control). For the same sequence, the binding signal (ETS2) was 1.07 fold enrichment (6-mer frequency, TF over GST control), the binding signal (ETV7) was 1.06 fold enrichment (6-mer frequency, TF over GST control) and the binding signal (ETV3) was 1.09 fold enrichment (6-mer frequency, TF over GST control). The binding signal (ETV6) was 1.03 fold enrichment (6-mer frequency, TF over GST control).
